Some test systems named below: NCI-H23 lung; NCI-H226 lung; NCI-H322M lung; HOP-62 NSCLC; NCI-H460 lung; HOP-92 NSCLC; NCI-H522 lung; A549/ATCC NSCLC; 786-0 renal; COLO 205 colon.
Holding throughout (experiment): NCI-60 one-dose screen, 48 h (100 = growth as untreated, 0 = no growth, -100 = all killed)
Conditions in all cases: 10 µM unless noted

SMILES strings stand for the structures. The panel holds about 83,000 compounds, 20% with a hit somewhere; the sample as a whole holds those more often.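 Note: values are percent growth. 100 is the growth of untreated cells, values between 100 and 0 indicate rising inhibition; between -100 and 0 indicates cell death.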 Values without a mark were called inactive. Calls of active or inactive are those of the source. How the source made its calls: active means growth percent below 10; inactive means the rest.

With `Cc1ccc(-c2nc3ccc(Cl)cc3c(=O)n2N2C(=O)CSC2c2ccccc2Cl)cc1` (stereo not given), the growth in the experiment on NCI-H23 lung was 91.1%; in the experiment on NCI-H226 lung, 86.6%; in the experiment on NCI-H322M lung, 86.7%; with HOP-62 NSCLC, 2.48% (active); with NCI-H460 lung it was 48.5%; in the experiment on HOP-92 NSCLC it was -4.8% (active). Further, the growth is 76.9% in the experiment on NCI-H522 lung, 13.2% in the experiment on A549/ATCC NSCLC, 70% in the experiment on 786-0 renal and 66.6% in the experiment with COLO 205 colon.
With `Cc1cc2nc3c4cc(Cl)ccc4n(CCN(C)C)c3nc2cc1C`, the growth with NCI-H23 lung is 10.7%; with NCI-H226 lung, 10.4%; with NCI-H322M lung it was 9.53% (active); in the experiment on HOP-62 NSCLC, 22.1%; with NCI-H460 lung, 1.36% (active); with HOP-92 NSCLC it was 25.8%. Besides, the growth in the experiment with NCI-H522 lung is 19.7%; in the experiment with A549/ATCC NSCLC, 3.82% (active); in the experiment on 786-0 renal, 14.3%; with COLO 205 colon it was -49.6% (active).
`NC(N)=N/N=C/c1ccc(-c2ccc(-c3ccc(Cl)cn3)s2)cc1`: the growth in the experiment on NCI-H23 lung was 101%; in the experiment on NCI-H226 lung, 88.6%; in the experiment with NCI-H322M lung it was 96.7%; with HOP-62 NSCLC, 93.8%; in the experiment with NCI-H460 lung, 88.1%; with HOP-92 NSCLC it was 58.3%. The growth in the experiment on NCI-H522 lung was 97.6%; in the experiment with A549/ATCC NSCLC, 71.4%; in the experiment on 786-0 renal, 63.8%; with COLO 205 colon, 28.7%.
Regarding `O=C(N/N=C\c1ccccc1O)C1CC1`, the growth with NCI-H23 lung was 116%; in the experiment with NCI-H226 lung, 104%; with NCI-H322M lung, 88.8%; in the experiment with HOP-62 NSCLC it was 105%; with NCI-H460 lung it was 115%; with HOP-92 NSCLC, 90.8%. The growth in the experiment with NCI-H522 lung is 98.1%; in the experiment with A549/ATCC NSCLC it was 102%; in the experiment on 786-0 renal, 105%; with COLO 205 colon, 109%.
As for `COc1ccc(OCC(CO)N2CCN(c3ccccc3)CC2)cc1` (stereo not given), the growth in the experiment on NCI-H23 lung is 103%; with NCI-H226 lung, 106%; with NCI-H322M lung, 115%; in the experiment on HOP-62 NSCLC it was 118%; in the experiment with NCI-H460 lung it was 116%; in the experiment on HOP-92 NSCLC, 81.2%. Moreover, the growth in the experiment on NCI-H522 lung was 99.4%; in the experiment with A549/ATCC NSCLC it was 100%; with 786-0 renal, 101%; with COLO 205 colon, 96.3%.
For the compound `C[C@H]1[C@@H]2[C@H]3CC[C@@H]4[C@@]5(C)Cc6c([nH]c7ccccc67)C(C)(C)[C@@H]5CC[C@@]4(C)[C@]3(C)CC[C@]23CO[C@]1(C)[C@@H](C(=O)/C=C/c1ccccn1)C3`, the growth in the experiment on NCI-H23 lung was 91.7%; in the experiment on NCI-H226 lung, 101%; in the experiment with NCI-H322M lung, 112%; in the experiment on HOP-62 NSCLC it was 109%; with NCI-H460 lung, 98.3%; in the experiment with HOP-92 NSCLC it was 67.2%. Also, the growth in the experiment on NCI-H522 lung was 92.1%; in the experiment on A549/ATCC NSCLC it was 89.4%; in the experiment on 786-0 renal, 106%; in the experiment on COLO 205 colon, 102%.
On to `NCCn1cc(-c2nc(-c3c[nH]c4ncccc34)cs2)c2cc(Br)ccc21`, for which the growth with NCI-H23 lung was 81.9%; in the experiment on NCI-H226 lung, 80.3%; with NCI-H322M lung, 80.1%; with HOP-62 NSCLC, 78.1%; in the experiment with NCI-H460 lung, 14.9%; in the experiment on HOP-92 NSCLC, 53.6%. The growth is 100% with NCI-H522 lung, 65.3% in the experiment with A549/ATCC NSCLC, 87.3% in the experiment with 786-0 renal and -17.1% (active) with COLO 205 colon.
Regarding `O=C1CCC/C=C\C[C@H]2C=C(Cl)C(=O)/C2=C/C[C@H](CCCCC(F)(F)F)OC(=O)CCC/C=C\C[C@H]2C=C(Cl)C(=O)/C2=C/C[C@H](CCCCC(F)(F)F)O1`, the growth with NCI-H23 lung is -35.2% [7.5 µM] (active); in the experiment with NCI-H226 lung it was -19.3% [7.5 µM] (active); with NCI-H322M lung, -36.9% [7.5 µM] (active); with HOP-62 NSCLC, -29.9% [7.5 µM] (active); with NCI-H460 lung it was -33.2% [7.5 µM] (active); in the experiment on HOP-92 NSCLC it was -58.4% [7.5 µM] (active). For the same compound, the growth is -62.2% [7.5 µM] (active) in the experiment with NCI-H522 lung, -44.5% [7.5 µM] (active) with A549/ATCC NSCLC, -55% [7.5 µM] (active) in the experiment on 786-0 renal and -57.2% [7.5 µM] (active) in the experiment on COLO 205 colon.
In the case of `COc1cccc(-c2nn(-c3ccccc3)cc2-c2ccnc(NCCCNS(=O)(=O)c3ccc(Cl)cc3)c2)c1`, the growth in the experiment with NCI-H23 lung is 46.9%; with NCI-H226 lung, 40.3%; in the experiment on NCI-H322M lung it was 66.8%; in the experiment on HOP-62 NSCLC it was 81.8%; with NCI-H460 lung, 40.9%; with HOP-92 NSCLC, 25.1%. Besides, the growth in the experiment with NCI-H522 lung was 41.7%; in the experiment on A549/ATCC NSCLC, 39.9%; in the experiment on 786-0 renal, 37.4%; in the experiment on COLO 205 colon it was 15.1%.
`Cc1nnc2nc(N)[nH]n2c1=O`: the growth in the experiment with NCI-H23 lung is 103%; with NCI-H226 lung, 111%; in the experiment on NCI-H322M lung it was 105%; with HOP-62 NSCLC, 109%; with NCI-H460 lung, 113%; with HOP-92 NSCLC, 66.5%. Also, the growth was 92.8% in the experiment on NCI-H522 lung, 99% in the experiment with A549/ATCC NSCLC, 98.8% with 786-0 renal and 121% in the experiment with COLO 205 colon.
`COc1ccc(-c2cc(=O)oc3ccc(Cl)cc23)cc1F`: the growth with NCI-H23 lung was 18.1%; in the experiment with NCI-H226 lung it was 49.1%; in the experiment on NCI-H322M lung, 46.9%; in the experiment with HOP-62 NSCLC it was 20.8%; in the experiment with NCI-H460 lung, 7.67% (active); in the experiment on HOP-92 NSCLC, 33.6%. Further, the growth is -27.8% (active) in the experiment with NCI-H522 lung, 10.8% with A549/ATCC NSCLC, 25% with 786-0 renal and -26.4% (active) in the experiment with COLO 205 colon.
With `COC(=O)[C@]12CC[C@@H](C)[C@H](C)[C@@H]1C1=CC[C@@H]3[C@@]4(C)C(c5ncon5)=C[C@@](C)(CO)C4=CC[C@@]3(C)[C@]1(C)CC2`, the growth with NCI-H23 lung was -26.2% (active); with NCI-H226 lung, -34.7% (active); in the experiment with NCI-H322M lung, 21.8%; in the experiment on HOP-62 NSCLC, -8.97% (active); with NCI-H460 lung, -33.4% (active); in the experiment on HOP-92 NSCLC, -49.9% (active). Moreover, the growth was -77.5% (active) in the experiment with NCI-H522 lung, 29.5% with A549/ATCC NSCLC, -23.8% (active) in the experiment on 786-0 renal and -46% (active) with COLO 205 colon.
Regarding `CC1(C)[C@@H](O)CC[C@]2(C)[C@H]3CC[C@@H]4[C@H]5[C@H](C(=O)/C=C/c6ccc(C(F)(F)F)cc6)CC[C@]5(CO)CC[C@@]4(C)[C@]3(C)CC[C@@H]12`, the growth with NCI-H23 lung is 56.9%; in the experiment with NCI-H226 lung it was 30%; in the experiment on NCI-H322M lung it was 80.7%; in the experiment on HOP-62 NSCLC it was 97.4%; in the experiment on NCI-H460 lung, 65.4%; in the experiment with HOP-92 NSCLC, 66%. Besides, the growth with NCI-H522 lung is 60.6%; with A549/ATCC NSCLC, 47.8%; in the experiment on 786-0 renal, 64.9%; with COLO 205 colon it was 73.8%.
